Structures can show the parent of a compound that is named as a salt. ± gives the standard deviation of the averaged measurements.
How the values were obtained:
[1] = system: Saccharomyces cerevisiae BY4741 SeMeCo community; experiment: mean cell size (pixel area) (pixels); higher = larger cells; conditions: 10 µM; 24 h; SM minimal medium
Procedure, shortened: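 For 24 h, 70 µl of yeast culture diluted to OD600 = 0.3 from an overnight preculture at OD600 = 1.0 was kept in SM medium in 384-well plates acoustically predosed with drug, final 10 µM. The strain was Saccharomyces cerevisiae BY4741 forming a fluorescent community of four plasmids, each complementing one auxotrophy and carrying a fluorescent marker. Automated confocal microscopy of paraformaldehyde-fixed cells, analysed in Harmony, provided mean cell pixel area per well, which was averaged over 3 replicates. Same SeMeCo high-content imaging drug screen: Selleck FDA-approved drugs at 10 µM, 24 h in SM medium, 384-well plates, 3 replicates.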

[2] = system: Saccharomyces cerevisiae BY4741 SeMeCo community; experiment: z-score of prototroph abundance vs DMSO median; higher = larger share of this subpopulation than in DMSO controls; conditions: 10 µM; 24 h; SM minimal medium; subpopulation (auxotrophy): Prototroph
Procedure, shortened: (§1)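 Automated confocal microscopy of paraformaldehyde-fixed cells was used to follow a Saccharomyces cerevisiae BY4741 community carrying four plasmids, each restoring one auxotrophy and encoding a distinct fluorescent protein. The community was pre-grown overnight to OD600 1.0, diluted to 0.3, and added at 70 µl to 384-well plates acoustically predosed with library drugs (10 µM final) for 24 h of growth in minimal SM medium. Single-auxotroph fluorescent strains set thresholds and autofluorescence correction, and each subpopulation's abundance was scored as a z-score against the vehicle-well median.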

[3] = system: Saccharomyces cerevisiae BY4741 SeMeCo community; experiment: z-score of subpopulation abundance vs DMSO median, subpopulation auxotrophic for M; higher = larger share of this subpopulation than in DMSO controls; conditions: 10 µM; 24 h; SM minimal medium; subpopulation (auxotrophy): M
Procedure, shortened: as §1

[4] = system: Saccharomyces cerevisiae BY4741 SeMeCo community; experiment: z-score of subpopulation abundance vs DMSO median, subpopulation auxotrophic for L; higher = larger share of this subpopulation than in DMSO controls; conditions: 10 µM; 24 h; SM minimal medium; subpopulation (auxotrophy): L
Procedure, shortened: as §1

[5] = system: Saccharomyces cerevisiae BY4741 SeMeCo community; experiment: z-score of subpopulation abundance vs DMSO median, subpopulation auxotrophic for U; higher = larger share of this subpopulation than in DMSO controls; conditions: 10 µM; 24 h; SM minimal medium; subpopulation (auxotrophy): U
Procedure, shortened: as §1

[6] = system: Saccharomyces cerevisiae BY4741 SeMeCo community; experiment: z-score of subpopulation abundance vs DMSO median, subpopulation auxotrophic for H; higher = larger share of this subpopulation than in DMSO controls; conditions: 10 µM; 24 h; SM minimal medium; subpopulation (auxotrophy): H
Procedure, shortened: as §1

[7] = system: Saccharomyces cerevisiae BY4741 SeMeCo community; experiment: z-score of subpopulation abundance vs DMSO median, subpopulation auxotrophic for LM; higher = larger share of this subpopulation than in DMSO controls; conditions: 10 µM; 24 h; SM minimal medium; subpopulation (auxotrophy): LM
Procedure, shortened: as §1

[8] = system: Saccharomyces cerevisiae BY4741 SeMeCo community; experiment: z-score of subpopulation abundance vs DMSO median, subpopulation auxotrophic for HM; higher = larger share of this subpopulation than in DMSO controls; conditions: 10 µM; 24 h; SM minimal medium; subpopulation (auxotrophy): HM
Procedure, shortened: as §1

[9] = system: Saccharomyces cerevisiae BY4741 SeMeCo community; experiment: z-score of subpopulation abundance vs DMSO median, subpopulation auxotrophic for HU; higher = larger share of this subpopulation than in DMSO controls; conditions: 10 µM; 24 h; SM minimal medium; subpopulation (auxotrophy): HU
Procedure, shortened: as §1

[10] = system: Saccharomyces cerevisiae BY4741 SeMeCo community; experiment: z-score of subpopulation abundance vs DMSO median, subpopulation auxotrophic for HLU; higher = larger share of this subpopulation than in DMSO controls; conditions: 10 µM; 24 h; SM minimal medium; subpopulation (auxotrophy): HLU
Procedure, shortened: as §1

[11] = system: Saccharomyces cerevisiae BY4741 SeMeCo community; experiment: z-score of subpopulation abundance vs DMSO median, subpopulation auxotrophic for HLM; higher = larger share of this subpopulation than in DMSO controls; conditions: 10 µM; 24 h; SM minimal medium; subpopulation (auxotrophy): HLM
Procedure, shortened: as §1

[12] = system: Saccharomyces cerevisiae BY4741 SeMeCo community; experiment: z-score of subpopulation abundance vs DMSO median, subpopulation auxotrophic for HUM; higher = larger share of this subpopulation than in DMSO controls; conditions: 10 µM; 24 h; SM minimal medium; subpopulation (auxotrophy): HUM
Procedure, shortened: as §1

[13] = system: Saccharomyces cerevisiae BY4741 SeMeCo community; experiment: z-score of subpopulation abundance vs DMSO median, subpopulation auxotrophic for LUM; higher = larger share of this subpopulation than in DMSO controls; conditions: 10 µM; 24 h; SM minimal medium; subpopulation (auxotrophy): LUM
Procedure, shortened: as §1

[14] = system: Saccharomyces cerevisiae BY4741 SeMeCo community; experiment: z-score of subpopulation abundance vs DMSO median, subpopulation auxotrophic for HLUM; higher = larger share of this subpopulation than in DMSO controls; conditions: 10 µM; 24 h; SM minimal medium; subpopulation (auxotrophy): HLUM
Procedure, shortened: as §1

[15] = system: Saccharomyces cerevisiae BY4741 SeMeCo community; experiment: z-score of subpopulation abundance vs DMSO median, subpopulation auxotrophic for UM; higher = larger share of this subpopulation than in DMSO controls; conditions: 10 µM; 24 h; SM minimal medium; subpopulation (auxotrophy): UM
Procedure, shortened: as §1

[16] = system: Saccharomyces cerevisiae BY4741 SeMeCo community; experiment: z-score of subpopulation abundance vs DMSO median, subpopulation auxotrophic for HL; higher = larger share of this subpopulation than in DMSO controls; conditions: 10 µM; 24 h; SM minimal medium; subpopulation (auxotrophy): HL
Procedure, shortened: as §1

Compound | mean cell size [1] | z-score of prototroph abundance [2] | z-score of subpopulation abundance [3] | z-score of subpopulation abundance [4] | z-score of subpopulation abundance [5] | z-score of subpopulation abundance [6] | z-score of subpopulation abundance [7] | z-score of subpopulation abundance [8] | z-score of subpopulation abundance [9] | z-score of subpopulation abundance [10] | z-score of subpopulation abundance [11] | z-score of subpopulation abundance [12] | z-score of subpopulation abundance [13] | z-score of subpopulation abundance [14] | z-score of subpopulation abundance [15] | z-score of subpopulation abundance [16]
C#C[C@]1(O)CC[C@H]2[C@@H]3CCC4=CC(=O)CC[C@@H]4[C@H]3C(=C)C[C@@]21CC [Etonogestrel] | 12.4 ± 0.14 | 0.26 | -1.48 | -0.43 | 1.19 | 0.15 | -0.7 | -1.24 | 0.83 | 0.5 | -0.55 | -0.52 | -0.63 | -0.23 | – | –
CCC(C)(C)C(=O)O[C@H]1C[C@@H](C)C=C2C=C[C@H](C)[C@H](CC[C@@H]3C[C@@H](O)CC(=O)O3)[C@H]21 [Simvastatin] | 11.7 ± 0.28 | -1.66 | -0.68 | -0.13 | 0.43 | 0.79 | -0.1 | 2.47 | – | 3.09 | 3.79 | 1.9 | 1.33 | 2.55 | 0.62 | 1.65
CC(C(O)c1ccc(O)cc1)N1CCC(Cc2ccccc2)CC1 (stereo unspecified) [Ifenprodil Tartrate] | 12.5 ± 0.24 | – | -0.68 | -0.15 | 0.69 | -0.73 | -0.75 | -0.88 | -0.43 | -1.12 | -0.92 | -1.27 | -0.99 | -1.11 | -0.03 | -1.19
Cc1cc(NS(=O)(=O)c2ccc(N)cc2)nc(C)n1 [sulfaisodimidine] | 12.1 ± 0.25 | -0.51 | 0.59 | 0.19 | 0.36 | – | 0.12 | 0.38 | 0.09 | 0.38 | -0.45 | -0.19 | – | 0.48 | 0.16 | -0.94
CC(=O)OC(C)C[N+](C)(C)C (stereo unspecified) [Methacholine chloride] | 12.5 ± 0.13 | – | 0 | 0.65 | 0.32 | 0.16 | 0.88 | 0.64 | 0.67 | 0.55 | 0.76 | 0.26 | 0.92 | 0.95 | 0.68 | 0.45
COc1cc(/C=C/C(=O)N2CCN(CC(=O)N3CCCC3)CC2)cc(OC)c1OC [Cinepazide maleate] | 12.6 ± 0.14 | -0.19 | 0 | -1.17 | 1.16 | -0.51 | -1.06 | -0.1 | 0.48 | 0.11 | -0.01 | – | -0.41 | -0.53 | 0.61 | -0.2
Nc1ccc2cc3ccc(N)cc3nc2c1 [Proflavine] | 12.11 ± 0.034 | 6.61 | 2.16 | -7.48 | -7.03 | 4.14 | – | 2.14 | -6.17 | -4.19 | -2.42 | -4.57 | -4.39 | -1.99 | -7.18 | -3.92
CO[C@@]1(NC(=O)Cc2cccs2)C(=O)N2C(C(=O)O)=C(COC(N)=O)CS[C@@H]21 [Cefoxitin sodium] | 12.5 ± 0.3 | 1.38 | -0.16 | -1.28 | -0.18 | – | -1.09 | – | -0.94 | -1.19 | -0.9 | -1.19 | -0.95 | -0.41 | -0.63 | -0.41
C#C[C@]1(O)CC[C@H]2[C@@H]3CCC4=CCCC[C@@H]4[C@H]3CC[C@@]21C [Lynestrenol] | 12.5 ± 0.23 | 0.17 | -1.23 | -0.78 | 1.07 | 0.16 | -0.94 | -0.19 | – | -0.88 | -0.46 | 0.15 | -0.41 | -0.6 | 0.5 | -0.15
Nc1ccc(S(=O)(=O)NC(=O)c2ccccc2)cc1 [Sulfabenzamide] | 12.5 ± 0.4 | 0.8 | -0.05 | -0.13 | – | -0.19 | – | -0.23 | -0.03 | 0.61 | 0.11 | -1.03 | -0.19 | – | -1.04 | -0.91
CC1(C)S[C@@H]2[C@H](NC(=O)C(C(=O)O)c3ccccc3)C(=O)N2[C@H]1C(=O)O (stereo partly specified) [Carbenicillin disodium] | 12.53 ± 0.098 | 0.19 | 0.64 | -0.23 | -0.46 | -0.07 | -0.02 | 0.66 | – | 0.36 | -0.53 | 0.12 | – | -0.61 | -0.3 | –
O=C1CC2(CCCC2)CC(=O)N1CCCCN1CCN(c2ncccn2)CC1 [Buspirone HCl] | – | 0.7 | -1.82 | 0.76 | 0.5 | -0.72 | -0.34 | -0.83 | -0.07 | -0.25 | -0.1 | -0.84 | -0.12 | 0.74 | -1.32 | 0
COc1cc(Cc2cnc(N)nc2N)cc(OC)c1OC [Trimethoprim] | 12.4 ± 0.14 | 0.19 | 0.01 | 0.44 | 0.2 | -0.5 | -0.07 | – | 0 | 0.25 | -0.6 | -0.12 | 0.27 | – | 0.07 | -0.46
CN1C(C(=O)Nc2ccccn2)=C(O)c2sc(Cl)cc2S1(=O)=O [Lornoxicam] | 12.1 ± 0.13 | -0.29 | -0.04 | -0.14 | 0.67 | – | -0.22 | -0.77 | 0.59 | -0.19 | 0.08 | -0.27 | 0.46 | – | – | -0.56
CO/N=C(\C(=O)N[C@@H]1C(=O)N2C(C(=O)O)=C(CSc3nnnn3C)CS[C@H]12)c1csc(N)n1 [Cefmenoxime hydrochloride] | – | – | 0.36 | -0.06 | -0.34 | 0.02 | – | – | -0.46 | -0.51 | -0.86 | -0.02 | -0.46 | – | 0.4 | -0.51

— the supplement of paper PMC8975748
